Results taken from PubChem BioAssay AID771 (SRMLSC, 2007).
About 55 (2%) of roughly 3,300 compounds were called active.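 How the source made its calls: active means growth inhibition above 90%, meaning viable cell count by imaging cut by more than 90% versus vehicle controls; inactive means growth inhibition below 90%.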 The list comes from a sample in which actives are over-represented; it also holds similar structures and randomly drawn compounds.

Experiment: HT29 colon tumor cell growth inhibition, primary screen, imaging, high content imaging, 48 h, CellTiter-Glo (AID 771);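 on condensed nuclei: condensed means Hoechst nuclear area under control median minus 1.5 SD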
Conditions: HCS imaging cell count, at 10 µM, stronger effect = higher value; for condensed nuclei: measured here: percent cells with condensed nuclei
[1] = measured here: ATP CellTiter-Glo viability inhibition

| SMILES | growth inhibition | condensed nuclei [%] | growth inhibition [1] [%] |
| --- | --- | --- | --- |
| c1ccc2c(c1)[nH]c1cnccc12 | -8.76% (inactive) | 2.05 |  |
| Cc1ccc(C)c(C2(O)CC(C)N(C)CC2C)c1 (stereo not given) | -0.27% (inactive) | 2.34 | 1.07 |
| Cc1c2ccncc2c(C)c2c1[nH]c1ccccc12 | 97% (active) | 22.4 |  |
| COCCOC(=O)c1c(N)n(Cc2ccco2)c2nc3ccccc3nc12 | -45.9% (inactive) | 3.74 | -19.7 |
| CN1C[C@H](CNC(=O)OCc2ccccc2)C[C@@H]2c3cccc4c3c(cn4C)C[C@H]21 | 93.2% (active) | 18.1 |  |
| CC1(C)CC(=O)C(C=NCCN2CCN(C(=O)Cc3ccc(F)cc3)CC2)=C(O)C1 | 44.1% (inactive) | 1.29 | 0.25 |
| Nc1c(C(=O)NCc2ccco2)c2nc3ccccc3nc2n1CCN1CCCCC1 | 96.7% (active) | 15.6 | 86.4 |
| CC[C@@H](CO)NC(=O)[C@@H]1C=C2c3cccc4c3c(cn4C)C[C@H]2N(C)C1 | 12.4% (inactive) | 0.97 |  |
| Nc1c(C(=O)NCc2ccco2)c2nc3ccccc3nc2n1Cc1ccc(F)cc1 | 34.1% (inactive) | 1.57 | 32.2 |
| CCOC(=O)[C@@]1(C#N)[C@@H]2C=CC(C(N)=O)=CN2[C@@H](C(N)=O)[C@@H]1c1cccc(Cl)c1 | 1.36% (inactive) | 1.63 | -5.1 |
| COc1ccccc1-n1c(O)c(C=NCCCn2ccnc2)c(=O)[nH]c1=O | -20.9% (inactive) | 3.63 | 8.58 |
| CCOc1ccc(-n2c(O)c(C=NCCN3CCNCC3)c(=O)[nH]c2=O)cc1 | 46.2% (inactive) | 2.45 | -8.84 |
| CC1(c2ccccc2)NCCN2C(=O)CSC21 (stereo not given) | -10.3% (inactive) | 1.47 | -1.15 |
| O=C(Nc1ccncc1)c1c(O)c2ccccc2n(Cc2ccccc2)c1=O | -29.4% (inactive) | 1.56 | -27.2 |
| CC(C)[C@@]1(NC(=O)[C@@H]2C[C@@H]3c4cccc5[nH]cc(c45)C[C@H]3N(C)C2)O[C@@]2(O)[C@@H]3CCCN3C(=O)[C@H](Cc3ccccc3)N2C1=O | 88.7% (inactive) | 10.3 |  |
